Compounds with a hit are over-represented: about 2.6% of the library has one in this group of screens.
FH mod – Identification of activators of human fumarate hydratase by quantitative high-throughput screening; Fumarate hydratase, mitochondrial (Homo sapiens), P07954; FH coupled MDH/diaphorase resazurin fluorescence, 15 min; Potency, µM (series often up to 79.9 µM), without a hit: at the top dose activity change, negative = inhibition, most hits filed as inhibitors; actives 0.22% (n = 54,000); AID 1347055, 2019; also: % is scaled to controls: 0 for no effect and ±100 for the full control effect; the screen sought activators but most active calls are inhibition curves; nearly all actives have a fitted effect of over 45% in size
HTT-AS promoter – HTT-AS promoter activation | HEK293 HTT-AS promoter firefly luciferase reporter, 24 h; response scale: percent change from vehicle, -100% = no light | Potency, µM (doses to about 57.5 µM), for the others: at the highest dose activity change, positive = activation, hits mostly activators | actives 0.24% (n = 48,000) | AID 1508624; also: nearly all actives have a fitted effect of over 55% in size
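HEK293 cells carrying firefly luciferase reporters were seeded at 2,500 per well in Opti-MEM and cultured for 24 h. They were then treated with compounds at up to 57.5 uM final for 24 h at 37 degrees C before Dual-Glo luminescence readout.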
NTMT1 inh – inhibitors of human N-terminal methyltransferase NTMT1; Q9BV86; NTMT1 MTase-Glo SAH luminescence, purified enzyme; Potency, µM (doses to about 114 µM), without a hit: at the top dose activity change, negative = inhibition, hits mostly inhibitors; actives 2.5% (n = 59,000);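 also: plate controls were DMSO vehicle for no effect and no enzyme for full effect; nearly all actives have a fitted effect of over 65% in size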
Target sequence (Q9BV86 whole entry, looked up): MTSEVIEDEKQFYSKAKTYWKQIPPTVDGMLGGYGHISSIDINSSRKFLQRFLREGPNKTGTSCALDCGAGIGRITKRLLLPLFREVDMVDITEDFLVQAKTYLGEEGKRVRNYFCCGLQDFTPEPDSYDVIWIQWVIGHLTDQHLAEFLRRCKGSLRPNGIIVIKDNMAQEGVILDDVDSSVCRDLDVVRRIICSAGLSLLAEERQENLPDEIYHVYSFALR
HTT prom inh – HTT promoter inhibition; actives 0.93% (n = 48,000); Potency, µM (series often up to 57.5 µM), for the others: top-dose activity change, negative = inhibition, actives largely listed as inhibitors; AID 1508623; HEK293 HTT promoter firefly luciferase reporter, 24 h; also: nearly all actives have a fitted effect of over 50% in size
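Quantitative HTS used concentration series of up to 57.5 uM final on HEK293 luciferase reporter cells, 24 h at 37 degrees C. Readout was Dual-Glo firefly luminescence.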
Starred values were filed as active, the others as inactive; ! = not confirmed by another sample; [ ] = another dose, or the depositor's remark. Calls follow the shape of the dose curve; as a rule, active = well fitted curve in the direction sought with a large enough effect; inconclusive = small, poorly fitted or top-dose-only effect, or another doubt; inactive = no such curve, though single readings can be large; an effect the other way counts as inactive or inconclusive. Potency is read from the fitted curve at half-maximal effect.

O=C1CCCC2=C1C(c1ccncc1Cl)N=C(Nc1nc3ccccc3o1)N2 (configuration not stated) was read as NTMT1 inh -10.0%[57.5 µM].
Screening Cc1cccc(CNc2ncnc3ccc(-c4cccc(Cl)c4)cc23)c1 returned NTMT1 inh 5.9%.
`O=C(Nc1ccc(-c2ccncc2)cc1)N[C@H](CO)c1ccccc1` gave FH mod inconclusive and NTMT1 inh -0.4%[57.5 µM].
For CCOc1ccc(CCNC(=O)CSc2n[nH]c(-c3ccccc3)n2)cc1OCC the results were FH mod 6.31µM*, HTT-AS promoter -11.9%, NTMT1 inh 5.6% and HTT prom inh 1.5%.
Screening COC(=O)C1=C(C)NC(C)=C(C(=O)OC)C1c1ccccc1[N+](=O)[O-] returned FH mod 15.8µM*!, HTT-AS promoter 28.4%, NTMT1 inh 9.7%[57.5 µM] and HTT prom inh 8.7%.
`Brc1ccccc1-c1nc(NCc2ccc(-c3cccnc3)cc2)c2ccccc2n1` gave NTMT1 inh 15.7%.
`Cc1noc2c1-c1ccccc1C(c1ccc(Cl)cc1)=N[C@H]2CC(N)=O` gave FH mod 12.3% and NTMT1 inh -7.1%.
CC/C(=C(/c1ccc(/C=C/C(=O)O)cc1)c1ccc2[nH]ncc2c1)c1ccc(F)cc1Cl was read as NTMT1 inh 31.6µM*.
Cc1ccc(S(=O)(=O)N2CCCc3cc(NS(=O)(=O)c4ccc(F)c(C)c4)ccc32)cc1 was read as FH mod inconclusive, HTT-AS promoter -45.2%, NTMT1 inh 3.4% and HTT prom inh 25.1µM*.
`O=C(CCCCCCC(=O)Nc1ccc([C@H]2O[C@@H](CSc3nc(-c4ccccc4)c(-c4ccccc4)o3)C[C@@H](c3ccc(CO)cc3)O2)cc1)NO` gave FH mod -6.0%, HTT-AS promoter -6.3%, NTMT1 inh 42.9µM*! and HTT prom inh 64.1%.
COc1ccc(-c2cc(=O)c3c(O)cc(O)cc3o2)cc1O was read as FH mod 24.3µM*, HTT-AS promoter 15.3%, NTMT1 inh inconclusive and HTT prom inh 1.8%.
Screening Cc1ccc(Cn2c(=O)c3cccnc3n(CC(=O)Nc3cccc(C(F)(F)F)c3)c2=O)cc1 returned FH mod -33.3%, HTT-AS promoter -38.9%, NTMT1 inh 7.5% and HTT prom inh inconclusive.
`Cc1nc2cc(-c3ccccc3)nn2c(C)c1CCC(=O)NCc1cccc(Cl)c1` gave FH mod -12.1%, HTT-AS promoter -71.2%, NTMT1 inh -1.1% and HTT prom inh 12.6µM*.
For Cc1cccc(-n2c(-c3ccco3)nc3c(cnn3-c3ccc(F)cc3)c2=O)c1 the results were FH mod -16.9%, HTT-AS promoter -39.1%, NTMT1 inh -4.4% and HTT prom inh 17.8µM*.
Oc1ccc2ccccc2c1SSc1c(O)ccc2ccccc12 was read as FH mod 35.5µM*!, HTT-AS promoter -22.0%, NTMT1 inh 8.91µM*! and HTT prom inh inconclusive.
For COc1ccc(C2CC(=O)c3c([nH]c(C(=O)OC4CCCC4)c3C)C2)cc1OC (configuration not stated) the results were FH mod 6.0%, HTT-AS promoter -24.1%, NTMT1 inh 0.0% and HTT prom inh -19.7%.
`CCOc1ccccc1NC(=O)Cn1ccn(Cc2ccc(C)cc2)c(=O)c1=O` gave FH mod -5.1%, HTT-AS promoter -14.8%, NTMT1 inh 89.1µM* and HTT prom inh -25.0%.
`CCS(=O)(=O)c1ncc(N(Cc2ccccc2)Cc2ccco2)c(C(=O)Nc2cccc(Cl)c2C)n1` gave FH mod -18.2%, HTT-AS promoter -24.0%, NTMT1 inh 1.2% and HTT prom inh inconclusive.
For COc1cc(OC)cc(-c2cc3nc(C)c(CCC(=O)Nc4ccc(C(C)=O)cc4)c(C)n3n2)c1 the results were FH mod -5.6%, HTT-AS promoter -78.1%, NTMT1 inh 7.4% and HTT prom inh 3.16µM*.
Screening Cc1cc(-c2nnc3n2CCCCCC3)c(C)n1-c1ccccc1 returned NTMT1 inh 11.8%.
For O=C(O)c1cccc(Nc2ncnc3ccc(Br)cc23)c1 the results were FH mod -4.2%, HTT-AS promoter -13.0%, NTMT1 inh 20.4% and HTT prom inh -6.7%.

Screens deposited in PubChem by National Center for Advancing Translational Sciences (NCATS).
